Source: PubChem BioAssay (NCATS)
Records with an inconclusive call do not appear. A call without a number means that no potency is given here. The source made the active and inactive calls. Unless noted, calls come from the whole dose curve; as a rule, active = well fitted curve in the direction sought with a large enough effect; inconclusive = small, poorly fitted or top-dose-only effect, or another doubt; inactive = no such curve, though single readings can be large; an effect the other way counts as inactive or inconclusive.

Tests used:
[1] = target: Peroxisome proliferator-activated receptor gamma (Homo sapiens) (UniProt P37231); assay: qHTS assay for small molecule agonists of peroxisome proliferator-activated receptor gamma signaling (AID 588536; active = well fitted curve in the direction sought with a large enough effect in the signal ratio, with a control signal flat, not every such curve was filed as active; the % refers to the signal ratio)
Outline: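 Compound treatment: 16 h, 37 C, HEK293 GeneBLAzer cells. Detection: CCF4, 2 h RT. Values: Hill-fit EC50, efficacy as % of 2 uM rosiglitazone.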

[2] = target: Vitamin D3 receptor (Homo sapiens) (UniProt P11473); assay: qHTS assay for small molecule antagonists of vitamin D receptor signaling (AID 588541; calls by dose curve;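 note: receptor activated by calcitriol during compound treatment; series mostly up to about 77 µM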)
Outline: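 VDR-UAS-bla HEK293T cells in 2% charcoal-stripped FBS were stimulated with 1-alpha,25-dihydroxyvitamin D3 (3 nM final) plus compound for 16 h at 37 C. The beta-lactamase CCF4 readout was normalized to 50 nM agonist and DMSO, and Hill fits gave IC50.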

[3] = target: Vitamin D3 receptor (Homo sapiens) (UniProt P11473); assay: qHTS assay for small molecule agonists of vitamin D receptor signaling (AID 588543; calls by dose curve)
Outline: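 qHTS in agonist mode: compound titrations stimulate a VDR-driven β-lactamase reporter in HEK293T cells over 16 h at 37 °C. Response normalized to 50 nM 1α,25-dihydroxyvitamin D3 = 100%, DMSO = 0%; Hill fitting gives EC50 and maximal response.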

[4] = qHTS assay for small molecule agonists of retinoid X receptor alpha signaling (AID 588544); details: HEK293T RXRa-UAS-bla, beta-lactamase reporter, 18 h; 530 nm emission
[5] = target: Thyroid hormone receptor beta (Homo sapiens) (UniProt P10828); assay: qHTS assay for small molecule agonists of thyroid hormone receptor beta signaling (AID 588545; calls by dose curve)
Outline: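 HEK 293 TR-UAS-bla; agonist mode; 18 hrs, 37 C; CCF4, ex 405/em 460 and 530 nm; norm. T3 10 nM = 100%, DMSO = 0%; Hill fit → EC50, efficacy.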

[6] = qHTS assay for small molecule antagonists of retinoid X receptor alpha signaling (AID 588546; active = well fitted inhibition curve with a large enough effect in the signal ratio, with a control signal flat, not every such curve was filed as active; the % refers to the signal ratio;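 note: cells stimulated with 9-cis-retinoic acid as agonist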); details: HEK293T RXRa-UAS-bla, beta-lactamase ratio, antagonist mode; measured here: W530 green channel, cytotoxicity proxy
Outline: (§1)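 Beta-lactamase reporter inhibition, read as CCF4 fluorescence ratio (ex 405, em 460/530 nm) after 2 h at RT. HEK293T UAS-bla cells, 2500/well, were stimulated with 9-cis-RA at 500 or 100 nM final alongside test compound for 18 h at 37 C.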

[7] = target: Retinoic acid receptor RXR-alpha (Homo sapiens) (UniProt P19793); assay: as above; details: HEK293T RXRa-UAS-bla, beta-lactamase ratio, antagonist mode
Outline: as §1

[8] = target: Thyroid hormone receptor beta (Homo sapiens) (UniProt P10828); assay: qHTS assay for small molecule antagonists of thyroid hormone receptor beta signaling (AID 588547; active = well fitted inhibition curve with a large enough effect in the signal ratio, with a control signal flat, not every such curve was filed as active; the % refers to the signal ratio;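 note: cells stimulated with 0.4 nM T3 agonist during compound exposure; series mostly up to about 77 µM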); details: TR-UAS-bla HEK293, beta-lactamase ratio, antagonist mode, 18 h
Outline: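 TR-UAS-bla GripTite HEK293 cells in 2% charcoal/dextran FBS medium; compounds 0.59 nM to 92 uM with T3 at 0.4nM final, 18 h at 37 C. Beta-lactamase read by CCF4 fluorescence (460/530 nm); Hill fits gave IC50 and efficacy.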

[9] = qHTS assay for small molecule agonists of the antioxidant response element (ARE) signaling pathway (AID 651741; active = well fitted activation curve with a large enough effect in the signal ratio; the % refers to the signal ratio)
Outline: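 HepG2 ARE-bla reporter cells, 2,000/well; 5 h settle at 37 C/5% CO2; compound pin transfer (23 nL, DMSO); 16 h at 37 C; LiveBLAzer B/G FRET substrate, 2 h RT; fluorescence intensity read.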

[10] = qHTS assay for small molecule activators of the nuclear factor-kappa B (NF-kB) signaling pathway (AID 651749; active = well fitted activation curve with a large enough effect in the signal ratio; the % refers to the signal ratio; note: series mostly up to about 77 µM); details: NF-kB-bla ME-180 cells, beta-lactamase FRET ratio, 16 h; stronger effect = higher value
Outline: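 NF-kB-bla ME-180 cells, 2,000/well; 23 nL compound or DMSO pinned; 16 hr, 37C/5% CO2; beta-lactamase FRET read-out.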

[11] = qHTS assay for small molecule disruptors of the mitochondrial membrane potential - 1 hr assay (AID 651754; calls by dose curve; note: nearly all actives have a fitted effect of over 35% in size)
Outline: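 In this qHTS format, a 1 hr compound treatment of HepG2 cells precedes Mito-MPS staining, and membrane potential is judged from aggregate (red) against monomer (green) fluorescence intensity.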

[12] = qHTS assay for small molecule disruptors of the mitochondrial membrane potential - 5 hr assay (AID 651755; calls by dose curve; note: nearly all actives have a fitted effect of over 40% in size)
Outline: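 Read-out: ratiometric Mito-MPS fluorescence, green monomer (ex 490/em 535) vs red mitochondrial aggregate (ex 540/em 590). HepG2 cells treated 5 hr at 37C before 30 min dye loading.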

[13] = target: Tumor necrosis factor (Homo sapiens) (UniProt P01375); assay: qHTS assay to identify small molecules that stimulate Tumor Necrosis Factor-alpha (TNF-alpha) secretion (AID 651757; active = well fitted curve in the direction sought with a large enough effect in the signal ratio; the % refers to the signal ratio)
Outline: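 Using 3000 THP-1 cells per well, compounds and controls were applied for 17 hrs at 37 C. Detection followed with two labeled anti-TNF-alpha antibodies (cryptate donor, XL665 acceptor) for 3 hr at room temperature, measured by TR-FRET.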

[14] = qHTS assay for environmental chemicals that activate the Aryl hydrocarbon Receptor (AhR) signaling pathway (AID 651777); details: 1A2-DRE human hepatoma cells, luciferase, 24 h; activation: stronger effect = higher value; note: nearly all actives have a fitted effect of over 15% in size
Outline: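 Luminescence (One-Glo, 30 min, room temperature) reports AhR-driven luciferase in stably transfected human hepatoma cells bearing DRE and CYP1A2 promoter. Cells (1,200/well) were treated with compound for 24 hr at 37 C in qHTS format.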

[15] = target: Peroxisome proliferator-activated receptor alpha (Homo sapiens) (UniProt Q07869); assay: qHTS assay for small molecule agonists of the peroxisome proliferator-activated receptor alpha (PPARalpha) signaling pathway (AID 651778); details: PathHunter PPARalpha complementation, chemiluminescence, 6 h; max response: stronger effect = higher value
Outline: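 Enzyme-fragment complementation assay in which ligand-bound PPARalpha translocates and forms an active enzyme that generates chemiluminescence. Cells were plated overnight, exposed to compound for 6 hr at 37 C, and then given detection reagent for 60 min at room temperature.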

[16] = target: Nuclear receptor ROR-gamma (Homo sapiens) (UniProt P51449); assay: qHTS assay for small molecule antagonists of the retinoid-related orphan receptor gamma (ROR-gamma) signaling pathway (AID 651802);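 note: CHO cells with doxycycline-induced ROR-gamma expression; luciferase reporter luminescence driven by ROR response element; series mostly up to about 92 µM; nearly all actives have a fitted effect of over 60% in size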
Outline: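 Doxycycline-induced reporter activity in engineered CHO cells (TET-inducible ROR, RORE-LUC) was measured by luminescence after 16hr compound exposure at 37C.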

[17] = qHTS assay for small molecule agonists of the antioxidant response element (ARE) signaling pathway measured by Nrf2-dependant transcriptional activity (AID 720636; active = well fitted curve in the direction sought with a large enough effect in the repeat runs; an effect the other way counts as inactive or inconclusive)
Outline: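 Nrf2-dependent transcription read as ONE-Glo luciferase signal from ARE-luc HepG2 reporter cells after 16 hr compound treatment at 37 C, 5% CO2, in assay medium with 1% dialyzed FBS.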

[18] = qHTS assay for small molecule antagonists of the retinoid-related orphan receptor gamma (ROR-gamma) signaling pathway - cell viability counter screen (AID 720652; active = well fitted curve in the direction sought with a large enough effect in the repeat runs; an effect the other way counts as inactive or inconclusive;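 note: CHO reporter cells with doxycycline-induced ROR-gamma expression; series mostly up to about 92 µM; compound exposure lasted 16 hr before ATP read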)
Outline: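 ATP-based viability readout in the ROR-gamma reporter CHO cells after 16 hr compound exposure under doxycycline induction.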

[19] = qHTS assay for cell viability of HEK293 cells (AID 743288); details: ATP luminescence (CellTiter-Glo), 18 h; max response: stronger effect = lower value; note: nearly all actives have a fitted effect of over 50% in size
Outline: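 Quantitative high-throughput screen: compounds were pinned onto parental HEK293 cells (2,000 per well) after a minimum 5 h settling at 37 C, incubated 18 h at 37 C, and intracellular ATP measured by luciferase luminescence.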

[20] = qHTS assay for cell viability of the p53RE-bla HCT-116 cell line (AID 743292); note: nearly all actives have a fitted effect of over 55% in size
Outline: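 ATP-based luminescent viability (CellTiter-Glo, 30 min RT) after 16 h compound treatment at 37 C of p53RE-bla HCT-116 cells, seeded at 4,000 cells/well and rested 5 h before dosing.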

[21] = target: Nuclear receptor subfamily 1 group I member 2 (Rattus norvegicus) (UniProt Q9R1A7); assay: qHTS assay for small molecule activators of the rat pregnane X receptor (rPXR) signaling pathway (AID 651751; call rule not given here); details: rPXR reporter cells, luciferase (One-Glo), 24 h
[22] = qHTS assay for small molecule activators of the human pregnane X receptor (PXR) signaling pathway (AID 720659; call rule not given here)

Thyroid hormone receptor beta (Homo sapiens), sequence (P10828 whole entry, looked up): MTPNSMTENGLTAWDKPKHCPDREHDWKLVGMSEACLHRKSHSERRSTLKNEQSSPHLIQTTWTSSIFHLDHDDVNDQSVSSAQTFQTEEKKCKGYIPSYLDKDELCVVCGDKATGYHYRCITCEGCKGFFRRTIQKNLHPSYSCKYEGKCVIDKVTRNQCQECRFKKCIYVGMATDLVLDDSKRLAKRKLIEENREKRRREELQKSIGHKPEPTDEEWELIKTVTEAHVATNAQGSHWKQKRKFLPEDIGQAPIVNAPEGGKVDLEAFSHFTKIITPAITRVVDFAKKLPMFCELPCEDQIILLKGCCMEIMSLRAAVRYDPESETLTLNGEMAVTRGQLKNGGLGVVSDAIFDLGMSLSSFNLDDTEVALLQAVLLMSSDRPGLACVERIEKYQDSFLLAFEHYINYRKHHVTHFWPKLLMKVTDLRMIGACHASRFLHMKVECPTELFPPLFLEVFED
Vitamin D3 receptor (Homo sapiens), sequence (P11473 whole entry, looked up): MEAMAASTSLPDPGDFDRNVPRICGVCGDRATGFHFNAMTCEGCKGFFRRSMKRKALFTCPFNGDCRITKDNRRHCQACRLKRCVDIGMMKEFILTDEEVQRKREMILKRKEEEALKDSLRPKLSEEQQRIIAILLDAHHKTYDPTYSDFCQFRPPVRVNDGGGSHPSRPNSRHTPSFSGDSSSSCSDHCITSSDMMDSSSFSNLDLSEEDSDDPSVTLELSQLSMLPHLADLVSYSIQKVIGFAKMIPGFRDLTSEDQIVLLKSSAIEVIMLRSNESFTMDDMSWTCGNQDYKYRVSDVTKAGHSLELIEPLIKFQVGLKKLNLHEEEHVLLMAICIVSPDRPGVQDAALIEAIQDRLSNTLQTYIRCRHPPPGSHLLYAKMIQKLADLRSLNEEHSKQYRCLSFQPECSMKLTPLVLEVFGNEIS
Nuclear receptor ROR-gamma (Homo sapiens), sequence (P51449 whole entry, looked up): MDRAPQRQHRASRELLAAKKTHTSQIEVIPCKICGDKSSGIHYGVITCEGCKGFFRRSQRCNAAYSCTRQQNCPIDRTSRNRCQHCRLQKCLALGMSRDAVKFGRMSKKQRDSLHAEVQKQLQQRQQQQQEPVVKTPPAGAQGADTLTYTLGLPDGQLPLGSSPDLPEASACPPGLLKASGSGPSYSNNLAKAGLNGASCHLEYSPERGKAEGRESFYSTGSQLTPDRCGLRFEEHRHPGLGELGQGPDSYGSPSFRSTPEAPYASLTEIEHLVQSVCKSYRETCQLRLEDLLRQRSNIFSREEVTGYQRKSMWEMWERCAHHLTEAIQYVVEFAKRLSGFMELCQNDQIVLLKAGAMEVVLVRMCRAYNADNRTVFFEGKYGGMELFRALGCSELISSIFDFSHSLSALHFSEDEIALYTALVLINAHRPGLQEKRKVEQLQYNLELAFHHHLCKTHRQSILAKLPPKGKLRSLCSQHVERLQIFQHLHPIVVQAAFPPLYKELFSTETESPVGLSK
Peroxisome proliferator-activated receptor gamma (Homo sapiens), sequence (P37231 whole entry, looked up): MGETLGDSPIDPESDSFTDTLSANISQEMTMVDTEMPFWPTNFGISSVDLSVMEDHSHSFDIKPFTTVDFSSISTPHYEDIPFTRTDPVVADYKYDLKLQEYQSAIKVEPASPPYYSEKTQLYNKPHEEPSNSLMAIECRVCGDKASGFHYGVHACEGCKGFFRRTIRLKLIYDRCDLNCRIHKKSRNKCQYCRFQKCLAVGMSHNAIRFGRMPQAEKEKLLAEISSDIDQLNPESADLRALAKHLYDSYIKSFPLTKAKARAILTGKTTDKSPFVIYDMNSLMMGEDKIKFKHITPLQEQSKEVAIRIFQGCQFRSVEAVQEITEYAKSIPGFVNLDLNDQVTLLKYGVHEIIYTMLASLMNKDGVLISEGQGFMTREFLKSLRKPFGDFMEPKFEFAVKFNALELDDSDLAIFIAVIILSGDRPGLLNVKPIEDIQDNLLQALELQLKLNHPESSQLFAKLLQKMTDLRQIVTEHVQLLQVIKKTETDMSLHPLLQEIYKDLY
Retinoic acid receptor RXR-alpha (Homo sapiens), sequence (P19793 whole entry, looked up): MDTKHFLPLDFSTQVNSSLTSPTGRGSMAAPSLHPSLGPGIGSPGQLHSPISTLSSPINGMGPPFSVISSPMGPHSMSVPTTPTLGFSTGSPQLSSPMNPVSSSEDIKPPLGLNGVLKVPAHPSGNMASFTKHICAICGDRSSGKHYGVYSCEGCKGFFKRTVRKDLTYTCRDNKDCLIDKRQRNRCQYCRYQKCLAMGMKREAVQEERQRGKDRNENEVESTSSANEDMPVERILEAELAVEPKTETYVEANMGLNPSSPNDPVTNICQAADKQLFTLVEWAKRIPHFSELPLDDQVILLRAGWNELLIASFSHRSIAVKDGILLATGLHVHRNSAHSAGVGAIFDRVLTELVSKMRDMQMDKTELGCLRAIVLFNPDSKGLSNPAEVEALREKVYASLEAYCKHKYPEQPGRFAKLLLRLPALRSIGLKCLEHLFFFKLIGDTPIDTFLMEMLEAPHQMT
Tumor necrosis factor (Homo sapiens), sequence (P01375 whole entry, looked up): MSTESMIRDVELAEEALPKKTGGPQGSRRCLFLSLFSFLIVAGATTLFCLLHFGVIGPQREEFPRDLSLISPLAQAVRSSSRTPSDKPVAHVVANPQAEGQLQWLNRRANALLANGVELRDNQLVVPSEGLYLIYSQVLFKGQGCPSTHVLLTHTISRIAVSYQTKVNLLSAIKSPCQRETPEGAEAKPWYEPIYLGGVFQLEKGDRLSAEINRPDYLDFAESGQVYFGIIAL
Peroxisome proliferator-activated receptor alpha (Homo sapiens), sequence (Q07869 whole entry, looked up, the tested form may be a part): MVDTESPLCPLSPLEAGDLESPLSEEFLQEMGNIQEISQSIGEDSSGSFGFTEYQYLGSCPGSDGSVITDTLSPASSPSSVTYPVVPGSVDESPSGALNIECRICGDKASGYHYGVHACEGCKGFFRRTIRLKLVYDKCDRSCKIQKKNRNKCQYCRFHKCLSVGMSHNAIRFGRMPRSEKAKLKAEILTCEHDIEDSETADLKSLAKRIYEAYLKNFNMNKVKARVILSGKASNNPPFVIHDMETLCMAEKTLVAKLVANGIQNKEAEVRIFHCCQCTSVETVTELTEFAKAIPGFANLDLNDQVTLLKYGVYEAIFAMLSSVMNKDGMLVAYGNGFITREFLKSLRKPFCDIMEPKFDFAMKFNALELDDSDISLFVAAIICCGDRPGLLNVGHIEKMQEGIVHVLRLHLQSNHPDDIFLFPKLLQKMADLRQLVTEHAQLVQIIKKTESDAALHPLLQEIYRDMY
Nuclear receptor subfamily 1 group I member 2 (Rattus norvegicus), sequence (Q9R1A7 whole entry, looked up): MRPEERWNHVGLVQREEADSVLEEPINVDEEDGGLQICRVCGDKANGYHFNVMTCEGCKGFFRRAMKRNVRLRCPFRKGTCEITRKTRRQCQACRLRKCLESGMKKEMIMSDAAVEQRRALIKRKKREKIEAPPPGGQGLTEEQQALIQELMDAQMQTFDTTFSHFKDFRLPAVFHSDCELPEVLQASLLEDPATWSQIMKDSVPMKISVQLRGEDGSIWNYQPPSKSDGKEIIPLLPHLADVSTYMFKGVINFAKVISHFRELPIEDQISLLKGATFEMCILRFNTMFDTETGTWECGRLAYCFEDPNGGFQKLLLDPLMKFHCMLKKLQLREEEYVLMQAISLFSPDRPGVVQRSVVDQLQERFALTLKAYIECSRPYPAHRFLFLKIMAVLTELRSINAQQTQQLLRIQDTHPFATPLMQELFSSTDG

Structure (SMILES): CCCCCC/C(C=O)=C\c1ccccc1
- outcome [1]: inactive
- Potency [2]: inactive
- outcome [3]: inactive
- max response [4]: 3.46%
- outcome [5]: inactive
- max response [6]: 10.6%
- max response [7]: 9.05% (inactive)
- activity change % (negative = inhibition) [8]: 8.8% (inactive)
- Potency [9]: inactive
- activation [10]: -0.556% (inactive)
- Potency [11]: inactive
- Potency [12]: inactive
- outcome [13]: inactive
- activation [14]: -0.354% (inactive)
- max response [15]: -1.11% (inactive)
- Potency [16]: inactive
- Potency [17]: inactive
- Potency [18]: inactive
- max response [19]: -1.93% (inactive)
- Potency [20]: inactive
- max response [21]: -2.08% (inactive)
- outcome [22]: inactive
